Among the data in PubChem BioAssay (NCATS) are max response values, retold here.

Several values for one entry are separate records, joined by “and”; a condition that tells them apart may be missing. Equal values may be shown once. Results filed as inconclusive are left out. Activity calls are given as the source filed them. Calls come from the whole dose curve; as a rule, active = well fitted inhibition curve with a large enough effect; inconclusive = small, poorly fitted or top-dose-only effect; inactive = flat fitted curve, though single readings scatter.
% is set by controls: 0 for no effect and ±100 for the full control effect.

The test relates to KB-3-1. The test is described as follows: Cytotoxic Profiling of Annotated Libraries Using Quantitative High-Throughput Screening (AID 1296008). Note: nearly all actives have a fitted effect of over 60% in size. The settings on record: Five cell lines viability, CellTiter-Glo ATP luminescence, 48-72 h; max response: stronger effect = lower value. The method, boiled down:
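Compounds were pin-transferred onto cells and incubated 48 or 72 hr at 37 degree Celsius, 95% humidity. CellTiter-Glo was added, plates sat 10 min at room temperature, then ATP-coupled luminescence was imaged as the viability read-out.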
With `CC(C)(C)[C@H](NC(=O)c1ccc(N)c(Cl)c1)C(=O)N1CCC[C@H]1C(=O)N[C@H](C#N)CC(=O)O`, the max response is 5.39% (inactive).
For `CCC(c1ccccc1)c1noc(CCN(CC)CC)n1` (stereo not drawn) the value was -6.24% (inactive).
Turning to `CSCC[C@H](NC(=O)[C@H](Cc1ccc(OS(=O)(=O)O)cc1)NC(=O)[C@@H](N)CC(=O)O)C(=O)NCC(=O)N[C@@H](Cc1c[nH]c2ccccc12)C(=O)N[C@@H](CCSC)C(=O)N[C@@H](CC(=O)O)C(=O)N[C@@H](Cc1ccccc1)C(N)=O`, the max response is -5.26% (inactive) and -10.7% (inactive).
As for `CC(C(=O)O)c1ccc(C2CCCCC2)c2ccccc12` (stereo not drawn), the max response was -20.6% (inactive).
Consider `CCC(CN)CC(C)CCNCC(O)CNCC(C)CC(CC)CN` (stereo not drawn), for which the max response was -5.63% (inactive).
Regarding `CCC(C)(C)OC(=O)N[C@@H](Cc1c[nH]c2ccccc12)C(=O)N[C@@H](CCSC)C(=O)N[C@@H](CC(=O)O)C(=O)N[C@@H](Cc1ccccc1)C(N)=O`, the max response is 0.713% (inactive).
As for `CCCCOC(=O)C(=O)Nc1cccc(-c2nn[nH]n2)c1`, the max response is -17% (inactive).
With `CCCCCCCC/C=C\CCCCCCCC(=O)OC[C@@H](O)[C@H]1OC[C@H](O)[C@H]1O` the figure was -11.7% (inactive).
For `COC[C@H](c1ccc(C(F)(F)F)cc1)N1CCN(C2(C)CCN(C(=O)c3c(C)ncnc3C)CC2)C[C@H]1C` the value was -20% (inactive).
For `CCOC(=O)COc1ccc2c(C)c(CCN(CC)CC)c(=O)oc2c1` the value was -7.36% (inactive); for `COc1cc2c(c(OC)c1OC)-c1c(cc3c(c1OC)OCO3)C[C@@H](C)[C@](C)(O)C2`, 21.3% (inactive) and -4.33% (inactive).
Turning to `CCC(=O)O`, the max response is -11.1% (inactive).
For `CC(=O)O[C@H]1CC[C@@]2(C)C(=CC[C@@H]3[C@@H]2CC[C@]2(C)C(c4cccnc4)=CC[C@@H]32)C1` the value was 0.542% (inactive).
`CCCCCCCCCCCCCCCC(=O)OCCC1CCN(CCCN2c3ccccc3Sc3ccc(S(=O)(=O)N(C)C)cc32)CC1`: the max response was -4.82% (inactive).
For `O=C1O[C@@H]2[C@@H](O)[C@H](O)O[C@@H]2[C@H]1O`, the max response is -9.13% (inactive).
As to `Cc1cccc(C)c1N(CCCc1cccnc1)C(=O)C(C)N` (stereo not drawn), the max response is -6.26% (inactive).
For `Cc1ccc(-c2c(C(=O)CCl)n(CCCO)c3ncnc(N)c23)cc1` the value was -3.1% (inactive).
With `CN[C@@H]1CCc2[nH]c3ccc(C(N)=O)cc3c2C1` the figure was -3.81% (inactive).
For `Cc1cc2ncc(C(=O)NCC(C)(C)NCC(=O)N3CCC[C@H]3C#N)cn2n1`, the max response was 3.28% (inactive).
Regarding `CC(C)(S)C(=O)N[C@@H](CS)C(=O)O`, the max response was -0.209% (inactive) and -15.2% (inactive).
For `CC(CCC1(O)OC2CC3C4CC=C5CC(O[C@@H]6O[C@H](CO)[C@@H](O[C@@H]7O[C@@H](C)[C@H](O)[C@@H](O)[C@H]7O)[C@H](O)[C@H]6O[C@@H]6O[C@@H](C)[C@H](O)[C@@H](O)[C@H]6O)CCC5(C)C4CCC3(C)C2C1C)CO[C@@H]1O[C@H](CO)[C@@H](O)[C@H](O)[C@H]1O` (stereo partly drawn) the value was 6.64% (inactive).
Take `CC(=O)OCC(=O)[C@@]1(O)[C@H](C)C[C@H]2[C@@H]3C[C@H](F)C4=CC(=O)C=C[C@]4(C)[C@H]3[C@@H](O)C[C@@]21C`: the max response was 23.1% (inactive).
Regarding `CC#CCC(C)[C@H](O)/C=C/[C@@H]1[C@H]2C/C(=C/CCCC(=O)O)C[C@H]2C[C@H]1O` (stereo partly drawn), the max response was -19% (inactive).
For `CC(CN(C)C)CN1c2ccccc2S(=O)(=O)c2ccccc21` (stereo not drawn), the max response is 23.6% (inactive).
With `CC1(C)C2CC[C@]3(C)[C@H](C(=O)C=C4[C@@H]5C[C@@](C)(C(=O)O)CC[C@]5(C)CC[C@]43C)[C@@]2(C)CC[C@@H]1O[C@H]1O[C@H](C(=O)O)[C@@H](O)[C@H](O)[C@H]1O[C@@H]1O[C@H](C(=O)O)[C@@H](O)[C@H](O)[C@H]1O` (stereo partly drawn) the figure was -22.6% (inactive).
Consider `C=Cc1ccccc1`, for which the max response was -0.236% (inactive).
On to `O=C(O)CC(O)(CC(=O)O)C(=O)O`, for which the max response is -1.69% (inactive).
With `C=C1C(=O)O[C@H]2CC(=C)[C@H]3CC[C@@](C)(O)[C@@H]3CC12` (stereo partly drawn) the figure was -21.5% (inactive).
